Screening results deposited in PubChem BioAssay by National Center for Advancing Translational Sciences (NCATS).
D3 ag: qHTS of D3 Dopamine Receptor Agonist: qHTS; D3R DiscoveRx beta-arrestin cells, luminescence, 90 min; max activation, %; hit rate 0.58% among 410,000; in the data active = max activation above about 30%; also: 0% is about no effect
Target sequence (P35462 whole entry, looked up): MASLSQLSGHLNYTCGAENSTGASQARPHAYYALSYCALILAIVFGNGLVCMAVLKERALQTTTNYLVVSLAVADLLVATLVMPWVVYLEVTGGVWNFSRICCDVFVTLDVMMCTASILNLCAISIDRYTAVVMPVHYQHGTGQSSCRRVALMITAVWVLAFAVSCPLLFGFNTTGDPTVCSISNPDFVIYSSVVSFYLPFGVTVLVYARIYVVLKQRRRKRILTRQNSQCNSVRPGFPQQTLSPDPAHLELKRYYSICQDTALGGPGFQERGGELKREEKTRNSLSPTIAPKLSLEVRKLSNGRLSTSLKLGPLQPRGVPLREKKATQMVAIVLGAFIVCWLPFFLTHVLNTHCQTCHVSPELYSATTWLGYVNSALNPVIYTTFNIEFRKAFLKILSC
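Agonist-mode cell screen: cells plated at 1500/well and incubated overnight at 37 °C, then exposed to library compounds for 90 min at 37 °C. Detection reagent was added for 30–60 min at room temperature, and luminescence was read.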
ClpP mod: qHTS Assay for Activators of ClpP | ATP-dependent Clp protease proteolytic subunit (Bacillus subtilis (strain 168)), P80244 | purified B. subtilis ClpP, FRET peptide cleavage, 20 min | Potency, µM (top dose mostly 57.5 µM), for inactives: top-dose activity change, negative = active | hit rate 1.9% among 340,000 | AID 651965, 2013; active = well fitted falling curve with a large enough effect; inconclusive = small, poorly fitted or top-dose-only effect; inactive = no such curve, though single readings can be large or run the other way; also: potency is read from the fitted curve at half-maximal effect; the source files actives as falling curves though it sought activators and does not explain the sign; nearly all actives have a fitted effect of over 65% in size
Target sequence (P80244 whole entry, looked up): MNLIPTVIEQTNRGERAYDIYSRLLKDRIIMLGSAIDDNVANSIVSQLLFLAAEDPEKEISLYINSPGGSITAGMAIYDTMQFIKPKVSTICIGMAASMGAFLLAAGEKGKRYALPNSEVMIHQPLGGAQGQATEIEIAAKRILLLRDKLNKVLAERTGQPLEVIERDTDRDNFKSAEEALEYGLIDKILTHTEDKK
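ClpP 10 microg/mL final, pH 8 Tris/KCl buffer with BSA, glycerol, Tween-20; compound pinned in; FRET-FV substrate; RT 20 min; Ex320/Em430; ΔFRET vs ADEP 5.8 microM, DMSO, no enzyme.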
HEK293 tox: qHTS of GLP-1 Receptor Inverse Agonists: Cytotox Screen. HEK293 cAMP-luciferase reporter cells, luminescence, 24 h. Potency, µM (top dose mostly 38.3 µM), for inactives: at the highest dose activity change, negative = inhibition, most hits filed as inhibitors. hit rate 0.13% among 410,000. AID 624418, 2012;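 also: loss of luciferase light is scored as toxicity; potency is read from the fitted curve at half-maximal effect; % is scaled to controls: 0 for no effect and ±100 for the full control effect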
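Step one: seed cells (200 cells/uL, DMEM with 10% Nu serum, 1% pen-strep). Step two: 12-hour incubation at 37 deg C. Step three: pin 23 nL compound, incubate 24 hr. Step four: add luciferase reagent, read luminescence 12 min later.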
GLP1R ag: qHTS of GLP-1 Receptor Agonists; HEK293 GLP-1R CRE-luciferase, luminescence, 4-6 h; cells express a hypersensitive GLP-1R form; Glucagon-like peptide 1 receptor (Homo sapiens), P43220; hit rate 0.007% among 380,000; Potency, µM (doses to about 45.6 µM), inactives show top-dose activation, hits mostly activators; also: potency is read from the fitted curve at half-maximal effect; % of control where 0% means no effect
GLP-1R inv ag: qHTS of GLP-1 Receptor Inverse Agonists (Inhibition Mode). hit rate 1.6% among 410,000. Glucagon-like peptide 1 receptor (Homo sapiens), P43220. HEK293 GLP-1R CRE-luciferase, luminescence, 24 h; GLP-1R form is constitutively active. AID 624417, 2012. Potency, µM (titrated, usually from 38.3 µM), for the others: top-dose activity change, negative = inhibition, usual class: inhibitors; also: potency is read from the fitted curve at half-maximal effect; % is scaled to controls: 0 for no effect and ±100 for the full control effect; nearly all actives have a fitted effect of over 55% in size
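Inverse agonism was detected as reduced cAMP-driven luciferase luminescence after 24 h compound treatment. The cells were HEK293 clones expressing constitutively active human GLP-1R with the reporter. Reporter-only and GPR119 cell lines served as counterscreen controls.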
D3 antag: qHTS of D3 Dopamine Receptor Antagonist: qHTS; D(3) dopamine receptor (Homo sapiens), P35462; D3R cells, DiscoveRx beta-arrestin luminescence, antagonist mode; active compounds read low; max response, negative = inhibition, %; hit rate 2.5% among 360,000; AID 652054, 2013; in the data active = max response below about -50%; inconclusive = no clear call, values can overlap the other calls; also: % is scaled to controls: 0 for no effect and ±100 for the full control effect
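Cells plated overnight at 1500 cells/well, then exposed to library compounds with dopamine controls for 90 minutes at 37 degrees C. DiscoveRx reagent added for 30–60 minutes at room temperature; luminescence read, quantitative HTS format.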
Active calls of the source: *; ? = inconclusive; / = no result given; [ ] = another dose, or the depositor's remark. Shown are actives, neighbours in structure and some others; about 5.7% of the full set was active somewhere. Unless noted, calls follow the shape of the dose curve; as a rule, active = well fitted curve in the direction sought with a large enough effect; inconclusive = small, poorly fitted or top-dose-only effect, or another doubt; inactive = no such curve, though single readings can be large; an effect the other way counts as inactive or inconclusive.

SMILES	D3 ag	ClpP mod	HEK293 tox	GLP1R ag	GLP-1R inv ag	D3 antag
COC(=O)C1CCN(C(c2ccccc2)c2sc3nc(-c4ccco4)nn3c2O)CC1 (configuration not stated)	-15	-2%	16%	/	10%	/
CCc1cccc(CC)c1NC(=S)NCCc1c(C)[nH]c2ccc(C)cc12	-8	-7%	-14%	-1%	7.9µM*	?
COc1ccc(C2NC(c3ccc(OC)cc3)C(c3ccccc3)C(=O)C2c2ccccc2)cc1 (configuration not stated)	5	0%	23%	0%	5.6µM*	?
C#CCOCCOCCOCCNc1nc(N2CCN(C(=O)CCCCCCCCCCNC(=O)[C@@H](CCC(=O)O)n3cc(CCCCCN)nn3)CC2)nc(N2CCN(C(=O)CCCCCCCCCCNC(=O)[C@H]([C@@H](C)CC)n3cc(CCCCCN)nn3)CC2)n1	35*	1%	-13%	7%	20%	10
O=C(c1ccc(F)cc1)C1CCN(Cc2cn[nH]c2-c2ccc(F)cc2)CC1	-10	/	-16%	15%	?	?
CC(C)CNC(=S)NNC(=O)c1csc2c1CCC(C)C2 (configuration not stated)	-34	1%	1%	-14%	?	-55*
CCC(C)NC(=O)NC1C(NC(=O)NC(C)CC)N(C)C(=O)N1C (configuration not stated)	-10	-2%	-5%	-13%	0%	5
Cn1cc(-c2cccc(Cl)c2)cc(C#N)c1=O	0	/	-2%[7.66 µM]	9%	-9%[7.66 µM]	0
COc1ccc(-c2nsc(NC(=O)c3oc4cc(C)c(C)cc4c3C)n2)cc1	-8	-10%	19%	/	-6%	/
CN(C)c1ccc(CNc2nc(-c3ccco3)nn2S(=O)(=O)c2ccc3ccccc3c2)cc1	4	2%	-11%	/	-5%	/
CC(C)N(Cc1ccccc1)C(=O)CCS(=O)(=O)c1cc2c(cc1Cl)NC(=O)CO2	-3	2%	4%	-6%	7%	/
CC(=O)c1cc(NC(=O)c2ccc(Cl)cc2)c(=O)oc1/C=C/N(C)C	-4	-3%	3%	-5%	0%	-72*
Cc1ccc(OCC(=O)Nc2cc(-c3nc4cc(Cl)ccc4o3)ccc2C)c(C)c1	/	-6%	/	/	/	/
Cc1ccc(C(OCC(O)CNC(CO)C(O)c2ccc([N+](=O)[O-])cc2)c2ccccc2)cc1 (configuration not stated)	-1	/	-16%	21%	8.9µM*	?
CCCC(=O)N(Cc1cc2cc(OC)ccc2[nH]c1=O)c1ccc(OC)cc1	1	5%	7%	2%	0%	28
CN(C)c1ccc(CN(Cc2ccco2)C(=O)c2ccc(C(C)(C)C)cc2)cc1	-2	-14%	0%	/	11µM*	/
CCN(CCCNC(=O)c1cc2c(=O)n(C)c3ccccc3c2s1)Cc1ccccc1	-11	4%	-14%	/	0%	/
CCN(CC)c1ccccc1/C=C/[n+]1ccc(CCCCI)c2ccccc21	/	-2%	/	/	/	/
O=C(Nc1ccccc1Oc1ccccc1)c1cc([N+](=O)[O-])ccc1Cl	0	1%	4%	12%	4.5µM*	4
COC(=O)c1ccc2c(c1C(=O)OC)CN(S(=O)(=O)C(C)(C)C)[C@H]2CCO	0	1%	-4%	5%	4%	2
CC(C)Cn1cc(C(=O)NCCCN2CCCC2=O)c2c3ccccc3n(C)c2c1=O	-15	16µM*	3%	1%	0%	7
COc1ccc(-c2ccc3c(c2)[C@@H]2C[C@H]4[C@@H](C(=O)N2CC3)[C@H](C)ON4C)cc1	8	0%	2%	7%	3%	53
Fc1cccc(/C=C2\CCCC3=C2NC(=S)NC3c2cccc(F)c2)c1 (configuration not stated)	-16	1%	-32%	-5%	10µM*	-19
CCOc1ccccc1CNC(=O)c1cccn1-c1nnc(N2CCCC2)s1	1	-3%	1%	/	-13%	/
OC(COc1ccc(Cl)cc1Cl)CN1CCc2ccccc2C1 (configuration not stated)	-11	0%	?	0%	?	-103*
SMILES	D3 ag	ClpP mod	HEK293 tox	GLP1R ag	GLP-1R inv ag	D3 antag
COc1ccc(C2c3ccc4ccccc4c3Oc3ncn(CCN(C)C)c(=N)c32)cc1 (configuration not stated)	-11	/	?	27%	4µM*	-16
COCc1nnc(NC(=O)C2CCN(C(=O)c3ccccc3)CC2)s1	/	1%	/	/	/	/
O=C(NCc1ccccc1)C(C1CC1)n1c(Cc2cc(F)cc(F)c2)nc2ccccc21 (configuration not stated)	2	-1%	-12%	/	?	2
O=C(c1ccccc1)c1ccc2nc(Nc3ccccc3Cl)c3nncn3c2c1	-1	-19%	19%	/	26%	/
COCCCNC(=O)CSc1nc2cc(C(=O)NCCOC)ccc2c(=O)n1Cc1ccc2c(c1)OCO2	2	0%	-2%	5%	27%	2
COc1cc(/C=N\n2nnnc2N)ccc1OCc1ccc(F)cc1	-9	?	-19%	-2%	2%	-54*
Cc1ccc(C)c(Nc2nnc(-c3ccc(C)c(S(=O)(=O)NCC4CCCO4)c3)c3ccccc23)c1 (configuration not stated)	1	-18%	7%	/	11µM*	/
CCn1cc(C(=O)OCC(=O)N(C)C2CCS(=O)(=O)C2)c(=O)c2ccc(C)nc21 (configuration not stated)	-2	-1%	2%	5%	48%	28
Cc1cc2c(c(N)n1)c(=O)oc1ccccc12	10	40µM*	67%	11%	55%	-8
Cc1sc2ncnc(OCC(=O)NCc3cccs3)c2c1C	7	-2%	4%	-2%	0%	-83*
Nc1nc(=O)n(C2CCCCO2)cc1Br (configuration not stated)	4	-3%	-13%	0%	21%	22
CCn1c(CNc2nc(-c3ccccc3)cs2)nnc1SCC(=O)NCc1ccccc1	-10	0%	-22%	1%	11µM*	3
COc1ccccc1C(=O)Nc1ccc(S(=O)(=O)Nc2cc(C)on2)cc1	6	25µM*	-5%	-8%	0%	-26
Cc1onc(-c2ccccc2Cl)c1C(=O)Oc1cc(F)cc(F)c1	-6	-4%	-3%	/	0%	/
O=C(Nc1nc2ccccc2n1CCN1CCOCC1)c1ccc(Cn2cc([N+](=O)[O-])cn2)o1	0	0%	-27%	-1%	21%	-1
